From PubChem
F-actin modifier = modifiers of F-actin cytoskeleton organization, primary screen, imaging, HUVEC, phalloidin staining, high-content imaging; inhibition, % at 2 µM; AID 836, 2007; hit rate 0.18% among 91,000; HUVEC TNFa F-actin phalloidin imaging;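 active = inhibition above the batch mean plus 3 SD and confirmed as a hit by visual image inspection, cut at about 30% in these data, passing the limit was not always enough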
CYP2C9 act = human CYP2C9 activators, primary screen, biochemical, luminescence; hit rate 1.4% among 96,000; activation factor at 5 µM; recombinant CYP2C9, luciferin-H conversion; stronger effect = higher value; factor 1 = untreated enzyme, 0 = blocked; AID 1024, 2008;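 active = activation factor of 2 or more for CYP2C9 at a 5 µM dose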
Target sequence (P11712 whole entry, looked up): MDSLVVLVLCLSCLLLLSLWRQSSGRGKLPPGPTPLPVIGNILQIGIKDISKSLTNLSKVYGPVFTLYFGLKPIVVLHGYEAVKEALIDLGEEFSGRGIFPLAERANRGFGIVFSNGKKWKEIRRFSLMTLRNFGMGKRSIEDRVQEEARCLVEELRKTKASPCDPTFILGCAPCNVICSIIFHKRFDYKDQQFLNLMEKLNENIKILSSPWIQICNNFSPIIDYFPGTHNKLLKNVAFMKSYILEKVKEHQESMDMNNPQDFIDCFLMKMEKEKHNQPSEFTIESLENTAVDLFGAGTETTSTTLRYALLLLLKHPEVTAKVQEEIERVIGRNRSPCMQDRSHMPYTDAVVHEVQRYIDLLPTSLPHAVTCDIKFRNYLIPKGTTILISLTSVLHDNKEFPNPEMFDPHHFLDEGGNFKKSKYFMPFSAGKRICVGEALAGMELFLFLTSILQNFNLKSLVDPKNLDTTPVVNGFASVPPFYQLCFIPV
CYP2C19 inhib = blockers of cytochrome P450 2C19 activity – biochemical, luminescence, ADME assay, primary screen | AID 778, 2007 | CYP2C19 Supersomes, luciferin-H EGE luminescence, 30 min | hit rate 21% among 96,000 | inhibition, % at 5 µM | P33261;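 active = CYP2C19 inhibition above a set limit at 5 µM in the primary screen, cut at about 50% in these data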
CYP2C9 inhib = blockers of cytochrome P450 2C9 activity – biochemical, luminescence, ADME assay, primary screen | AID 777, 2007 | CYP2C9 Supersomes, luciferin-H conversion | hit rate 20% among 96,000 | inhibition, % at 5 µM;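 active = blocking of liver enzyme CYP2C9 beyond about 50% at 5 µM, limit read from the data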
E-sel TNF inh = E-selectin induction blockers in HUVEC – imaging, immunofluorescence, high content, primary screen | inhibition, % at 2 µM | HUVEC TNFa-induced E-selectin immunofluorescence | hit rate 0.71% among 120,000;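 active = inhibition above the batch mean plus 3 SD, and confirmed as a hit on visual image review, cut at about 43% in these data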
CYP2C19 activ = human CYP2C19 activators, primary screen, biochemical, luminescence. recombinant CYP2C19, luciferin-H EGE luminescence; stronger effect = higher value; 0 = fully inhibited enzyme, 1 = untreated enzyme. 96,000 tested, under 10 active. AID 1025, 2008. Cytochrome P450 2C19 (Homo sapiens), P33261. activation factor at 5 µM;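 active = activation factor of at least 2 at 5 µM in the primary screen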
Numbers stand for hits; n = inactive; x = not tested or not shown. Rows were chosen to be rich in hits. Some 22% of all compounds tested hit in one or more screens of this group.

SMILES	F-actin modifier	CYP2C9 act	CYP2C19 inhib	CYP2C9 inhib	E-sel TNF inh	CYP2C19 activ
COc1ccc(/C=C2\C(=O)N(Cc3ccc(F)cc3)CC(=O)N2Cc2ccccc2)cc1	x	n	72	88	x	n
Cc1nc2scc(-c3ccco3)c2c(=O)n1/N=C/N(C)C	n	n	65	n	n	n
COc1ccc(C(=O)Cn2c(N3CCOCC3)nc3ccccc32)cc1OC	x	n	n	n	x	n
COC(=O)C1=C(N)Oc2cc(C)n(C)c(=O)c2C1c1ccc(Cl)c(Cl)c1 (stereo not drawn)	n	n	n	n	x	n
CC1=NN(c2ccccc2)C(=O)C1/C=C1\NC(=S)NC1=O (stereo not drawn)	x	x	x	x	n	x
CC(C)(C)c1nc(SCC(=O)N2CCCC2)c2ccccc2n1	x	x	x	x	n	x
Cc1nc(-c2c(-c3ccc(O)cc3O)noc2C(F)(F)F)cs1	n	n	70.6	n	x	n
CCCCNC(=O)c1cc2nc3c(c(C(F)(F)F)n2n1)CCc1ccccc1-3	n	n	n	n	n	n
Cn1c(Cl)nc2ccccc21	x	n	n	n	n	n
Cc1c(C(N)=O)sc2ncn(CC(=O)N3CCC(C)CC3)c(=O)c12	n	n	n	77	n	n
Cn1c(SCC(=O)NCc2ccc3c(c2)OCO3)nnc1C1COc2ccccc2O1 (stereo not drawn)	n	n	n	n	x	n
COc1ccc(NC(=O)c2ccc(CNc3c(NC4CCCCC4)c(=O)c3=O)cc2)c(OC)c1	n	n	n	70	n	n
CCCCN(C)CCNC(=O)c1c[nH]c2ccc(S(=O)(=O)N(CC)CC)cc2c1=O	n	n	n	n	n	n
COC(=O)C(CCSC)NC(=O)Cn1ncc2c(=O)oc3ccccc3c21 (stereo not drawn)	n	n	n	n	x	n
CCOCC(=O)Nc1nc2ccc(S(C)(=O)=O)cc2s1	n	n	n	n	n	n
Cn1c(C(=O)NCC2CCCO2)cc2oc3ccccc3c21 (stereo not drawn)	x	n	72.5	80.8	x	n
N#CCOC(=O)c1sccc1-n1cccc1	n	2	n	n	n	n
Cc1cc(C)cc(N2C(=O)CSC2c2cccs2)c1 (stereo not drawn)	x	n	58	n	x	n
Clc1nc(-c2ccccc2)cc(-c2ccc(Br)cc2)n1	n	x	x	x	n	x
COc1ccc(NC(=O)c2cc(-c3ccccc3OC)on2)cc1	n	n	n	n	x	n
CCN1C(=O)C(O)(CC(=O)c2ccccn2)c2ccccc21 (stereo not drawn)	n	n	n	n	n	n
C#CCSC1=C(C#N)C(c2cccs2)C(C(=O)OCC)=C(C)N1 (stereo not drawn)	n	n	64.0	72.0	x	n
CCCNS(=O)(=O)c1ccc(CCC(=O)Nc2ccc3c(c2)OCO3)cc1	n	n	94.8	81.8	n	n
c1ccc2c(c1)OCC(CNc1ncnc3sccc13)O2 (stereo not drawn)	x	x	x	x	n	x
OC(COc1ccc(Cl)cc1)CN1C2=NCCCN2c2ccccc21 (stereo not drawn)	n	n	n	n	n	n
SMILES	F-actin modifier	CYP2C9 act	CYP2C19 inhib	CYP2C9 inhib	E-sel TNF inh	CYP2C19 activ
Cc1ccc(C)c(OC(=O)c2ccncc2)c1	n	x	x	x	n	x
N/C(COc1ccccc1)=N\NC(=O)c1cccnc1Oc1ccccc1	x	n	n	n	n	n
CCc1ccc(Nc2ccc(S(=O)(=O)N3CCOCC3)cc2[N+](=O)[O-])cc1	x	x	x	x	n	x
Cc1ccccc1S(=O)(=O)NCc1cccnc1	x	x	x	x	n	x
O=C(CCN1CCCCCC1)Nc1cccc(F)c1	n	n	n	n	n	n
COc1ccc(CNC(=O)Cn2nc(Cc3cccnc3)c3ccccc3c2=O)cc1	n	n	n	76	n	n
CCOC(=O)c1cnc(SCC(C)C)nc1N	n	n	50.3	n	n	n
CC(=O)C1=C(O)C(=O)N(CCCn2ccnc2)C1c1ccc(C)cc1 (stereo not drawn)	n	n	59.7	n	n	n
O=C(CCCCC(=O)NC1CCCC1)NC1CCCC1	x	x	x	x	n	x
O=C1NC(c2ccc3c(c2)OCO3)Oc2ccccc21 (stereo not drawn)	n	n	95.9	79.1	n	n
O=C(CCS(=O)(=O)c1cccc2nonc12)N1CCN(c2ccc(F)cc2)CC1	x	2	n	n	n	n
CCOC(=O)c1ccc(NC(=O)CCC2COc3ccccc3O2)cc1 (stereo not drawn)	n	n	n	69	n	n
